In the supplement of paper PMC6555819:

What was measured:
Test in all cases: PBM binding z-score (relative to random genomic background probes); higher = stronger binding; sequences stand for … in GC…GCGATTGACAGCGTAGAATGAAGG
[1] = test system: FXR:RXRa (NR concentration 270 nM, RXRa partner concentration 90 nM)
How it was run: (§1)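 For binding z-scores, the reference was random background probes on custom Agilent 4×180K protein-binding microarrays. These arrays were incubated 1 h with ligand-free nuclear receptor dimers in PBS pH 7.4, 2% milk, 0.02% Triton X-100, 1 mM DTT, 0.2 mg/mL BSA and 0.4 mg/ml salmon testes DNA. Fluorescence was scanned after antibody detection of each partner (one per run) and regression-normalized.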

[2] = test system: LXRa:RXRa (NR concentration 270 nM, RXRa partner concentration 90 nM)
How it was run: as §1

[3] = test system: LXRa homodimer (NR concentration 270 nM)
How it was run: as §1

[4] = test system: LXRb:RXRa (NR concentration 270 nM, RXRa partner concentration 90 nM)
How it was run: as §1

[5] = test system: LXRb homodimer (NR concentration 270 nM)
How it was run: as §1

[6] = test system: PPARa:RXRa (NR concentration 270 nM, RXRa partner concentration 90 nM)
How it was run: as §1

[7] = test system: PPARg:RXRa (NR concentration 180 nM, RXRa partner concentration 90 nM)
How it was run: as §1

[8] = test system: PPARg:RXRa 270nM:90nM, anti-RXR (NR concentration 270 nM, RXRa partner concentration 90 nM)
How it was run: as §1

[9] = test system: PPARg:RXRa 30nM:10nM, anti-RXR (NR concentration 30 nM, RXRa partner concentration 10 nM)
How it was run: as §1

[10] = test system: PPARg:RXRa 90nM:30nM, anti-RXR (NR concentration 90 nM, RXRa partner concentration 30 nM)
How it was run: as §1

[11] = test system: PPARg:RXRa DBDmut IVT, anti-RXR (DBD mutation: RXRa K156A/R161A, NR concentration 270 nM, RXRa partner concentration 90 nM)
How it was run: as §1

[12] = test system: PPARg:RXRa IVT, anti-PPARg (NR concentration 270 nM, RXRa partner concentration 90 nM)
How it was run: as §1

[13] = test system: PPARg DBDmut:RXRa IVT, anti-PPARg (DBD mutation: PPARg1 K132A/R137A, NR concentration 270 nM, RXRa partner concentration 90 nM)
How it was run: as §1

[14] = test system: PPARg DBDmut IVT, anti-PPARg (DBD mutation: PPARg1 K132A/R137A, NR concentration 270 nM)
How it was run: as §1

[15] = test system: PPARg homodimer (NR concentration 180 nM)
How it was run: as §1

[16] = test system: PXR:RXRa (NR concentration 270 nM, RXRa partner concentration 90 nM)
How it was run: as §1

[17] = test system: PXR homodimer (NR concentration 270 nM)
How it was run: as §1

[18] = test system: RARa:RXR (NR concentration 270 nM, RXRa partner concentration 90 nM)
How it was run: as §1

[19] = test system: RARa homodimer (NR concentration 270 nM)
How it was run: as §1

[20] = test system: RARb:RXRa (NR concentration 270 nM, RXRa partner concentration 90 nM)
How it was run: as §1

Sequence	PBM binding z-score [1]	PBM binding z-score [2]	PBM binding z-score [3]	PBM binding z-score [4]	PBM binding z-score [5]	PBM binding z-score [6]	PBM binding z-score [7]	PBM binding z-score [8]	PBM binding z-score [9]	PBM binding z-score [10]	PBM binding z-score [11]	PBM binding z-score [12]	PBM binding z-score [13]	PBM binding z-score [14]	PBM binding z-score [15]	PBM binding z-score [16]	PBM binding z-score [17]	PBM binding z-score [18]	PBM binding z-score [19]	PBM binding z-score [20]
CCTTACGGGTCCCGAGGTTATAGCACGACGAGCG	0.0402	0.394	-0.262	0.124	-0.6	0.95	0.635	-0.283	-0.617	-0.745	-1.26	-0.545	-0.471	-1.66	-0.111	0.32	-0.277	0.482	0.138	0.514
CCGACTAGGTTATGGGGCATTCAGGCAACGGTGA	0.258	0.306	0.00117	0.464	-0.646	1.81	3.22	4.17	1.77	3.95	3.02	3.3	-0.895	-0.581	1.05	-0.0889	-0.0769	0.303	-0.167	0.869
ATCGAACGGTCGTGAGGTGAGTATACAGAAAGGC	0.0725	-0.0756	-0.243	-0.299	-0.457	0.134	0.66	-0.0797	-0.119	-0.0767	-0.977	0.391	0.438	0.339	0.0797	0.0108	-0.33	0.461	0.0209	1.08
GCTGCTAGGTCAGGTTGGTAAGCTAACGGGTACG	1.13	0.523	-0.37	0.0783	-0.406	1.51	0.427	0.848	-0.218	0.338	2.81	2.17	-1.03	-1.39	0.662	-0.0241	-0.591	0.597	-0.659	3.09
AGTCAAAGTTCAGGACGAGGTAACGTATAGCACG	4.44	4.03	1.43	1.92	0.317	3.43	4.7	5.09	2.17	4.27	-0.0709	2.03	0.949	0.866	2.09	3.08	1.29	2.97	0.98	4.34
ACTTACGGTTCAACGAGGTTATAGCACGCGTATA	2.96	3.15	1.07	2.64	0.606	3.49	1.09	1.32	0.521	1.03	0.149	0.712	1.36	1.61	1.64	4.06	6.85	3.55	0.973	1.59
TATACAGGGTCAAAGGCGAGAGTACGAATGTCGA	7.01	6.18	2.21	4.53	2.51	6.19	7.72	6.81	3.94	6.47	2.19	4.69	2.38	1.65	2.22	3.85	0.6	4.91	0.979	4.45
GCTAGCAGGCCATTGGGGTCACTCAATGACGGGC	2.93	2.47	-0.298	3.06	-0.749	4.28	1.95	3.1	0.521	2.17	0.93	2.42	-0.918	-0.85	1.48	5.48	8.59	5.19	-0.69	3.01
TCTTGTAGATCAACAGGAGGTTAAGATAGATCGA	0.606	1.82	0.251	0.87	-0.281	1.34	0.413	1.07	2.4	1.53	1.53	1.03	0.933	1.02	0.31	0.729	-0.114	1.05	0.362	0.506
CTCGAAAGGGCGGTTGAGGTGAGTATACGGATAA	1.23	-0.197	-0.251	-0.253	-0.452	0.0374	0.00915	-0.518	-0.508	-0.301	-0.112	-0.15	0.116	0.0622	0.247	0.233	0.128	0.395	-0.275	1.08
TCTATTAGGTGATTAGGGCAACCGAAACAGCGGA	0.654	0.587	0.0646	0.425	0.526	1.86	2.13	2.98	3.56	2.97	4.87	4.81	2.12	1.04	0.876	0.422	0.211	0.593	0.993	1.37
GCTAGTTGGTCTGTAAAAGGTCACACACCGGTCG	3.27	4.45	4.26	3.98	0.57	4.33	2.5	4.63	2.19	4.12	0.547	2.28	0.389	-0.363	4.38	4.79	1.16	5.54	1.67	3.87
ACTTACGGGTCAACTAGGTTATAGCACGCGTATA	6.74	4.89	0.702	4.49	0.758	5.8	6.09	5.5	2.25	4.51	3.88	4.98	1.29	1.61	2.6	4.26	0.766	4.91	1.54	4.36
CCTACTGGGCCATCAGGTCGTTGATATCAACGTT	-0.00658	-0.372	-0.231	-0.0218	-0.541	0.992	1.22	2.22	0.274	1.41	4.23	4.12	-0.38	-0.752	0.382	0.0795	-0.323	0.272	-0.616	0.569
